The text below walks through data of PubChem BioAssay.

Each structure is given as a SMILES string. Active and inactive are the calls of the source.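 Rule for the calls, unless noted: active = inhibition above 20% together with a positive visual image hit; inconclusive = visual image hit but inhibition not above 20%; inactive = no visual image hit.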

The nature of assay [1]: inhibitors of TNFa-induced NFkB p65 translocation, primary screen, imaging, HUVEC, MLSMR starter and 10KST1 sets (AID 438).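 For inhibition: signal is the nuclear over cytoplasmic p65 intensity ratio per well.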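 Note: compound added about 3h40 before a 20 min TNFalpha stimulation.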 Conditions: HUVEC TNFa-induced p65 nuclear translocation; cell count: measured here: nuclei count (cytotoxicity indicator), at 2.08 µM; inhibition: at 2 µM, stronger effect = higher value, 0% TNFa-plus-vehicle, 100% no-TNFa wells.
A short description of assay [2]: reduction of polyQ htt aggregates in cells – imaging, exon1htt(103Q)mCFP cells, high-content imaging, primary screen (AID 483;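 active = visual image review flags a hit and inhibition of aggregation exceeds 20%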;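 note: compound exposure lasted 3 days before fixation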;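 for nuclei count: percent of the per-plate median nuclei count of sample wells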). To be noted: exon1htt(103Q)mCFP cell line, aggregate imaging, at 2 µM; inhibition of aggregation: stronger effect = higher value; nuclei count: measured here: cell count, toxicity.
The nature of assay [3]: endothelial E-selectin expression blockers – imaging, HUVEC, immunofluorescence, MLSMR starter and 10KST1 sets, primary screen (AID 487;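 active = visually confirmed hit in the image check and inhibition above 20%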;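 for inhibition: signal is fraction of cell area covered by stained E-selectin grains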;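 for nuclei count: 100% = median nuclei count of all wells on the same plate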). To be noted: HUVEC TNFalpha-induced E-selectin immunofluorescence imaging, at 2 µM; inhibition: stronger effect = higher value; nuclei count: measured here: cell number, toxicity.
A short description of assay [4]: Primary imaging screen for DUSP6 inhibitors that restore phospho-Erk in transfected HeLa cells, chemical complementation (AID 609;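 active = compounds giving at least 50% inhibition in the cell-based MKP-3 phosphatase rescue imaging test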;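 for inhibition: phospho-Erk level distribution per well compared with pooled transfected vehicle control wells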). To be noted: HeLa MKP-3 transfected, phospho-Erk imaging KS statistic, at 10 µM, cells stimulated with TPA for 15 min.
Assay [5] deals with Dual specificity protein phosphatase 6 (Homo sapiens) (UniProt Q16828). Described as above. Conditions: HeLa MKP-3 transfected, phospho-Erk imaging KS statistic; at 10 µM; stronger effect = higher value; cells stimulated with TPA for 15 min.
Sequence of Dual specificity protein phosphatase 6 (Homo sapiens) (Q16828 whole entry, looked up): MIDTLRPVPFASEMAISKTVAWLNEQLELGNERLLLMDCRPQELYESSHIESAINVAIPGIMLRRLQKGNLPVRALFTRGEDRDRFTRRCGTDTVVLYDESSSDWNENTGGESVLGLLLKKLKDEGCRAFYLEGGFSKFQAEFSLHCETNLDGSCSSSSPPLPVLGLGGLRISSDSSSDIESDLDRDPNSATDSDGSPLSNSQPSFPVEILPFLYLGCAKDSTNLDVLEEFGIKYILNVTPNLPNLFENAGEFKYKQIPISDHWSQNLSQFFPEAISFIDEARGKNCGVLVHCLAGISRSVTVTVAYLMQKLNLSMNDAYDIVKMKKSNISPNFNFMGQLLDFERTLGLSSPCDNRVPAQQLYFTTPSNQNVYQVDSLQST
Assay [6] addresses Voltage-gated potassium channel subunit beta-2 (Rattus norvegicus) (UniProt P62483). The assay is described as follows: inhibitors of rat Kvbeta2 reductase activity – biochemical, NADPH fluorescence, primary screen (AID 622;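 active = fluorescence slope higher than the sample average by over 3 SD, cut at about -0.22 in these data, passing the limit was not always enough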;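 note: slope of raw intensity against log time taken from 70 to 1610 s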). Conditions: recombinant KvBeta, 4-cyanobenzaldehyde reduction, at 10 µM, stronger effect = higher value.
Assay [7] shares this target. Put plainly: enhancers of rat Kvbeta2 NADPH turnover – biochemical, NADPH fluorescence, primary screen (AID 623;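 active = NADPH fluorescence slope more negative than the mean of all samples by about 3 SD, 99.7% confidence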;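 note: fluorescence intensity change per second fitted from 20 to 320 s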). Conditions: Recombinant KvBeta, NADPH fluorescence decrease slope, 10 min; at 10 µM; stronger effect = lower value.
The target of assay [8] is Alpha-2C adrenergic receptor (Homo sapiens) (UniProt P18825). Put plainly: compounds altering alpha2C-coupled GIRK flux – cell-based, HEK293 alpha2C/GIRK1/2, thallium flux, primary screen (AID 624;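 active = fluorescence slope after compound addition differing from the mean of all screened samples at 99.7% confidence, in either direction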;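 note: slope of fluorescence ratio to pre-addition baseline per second over 15 to 24 s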). To be noted: thallium flux BTC fluorescence, at 10 µM, actives lie on both sides.
Sequence of Alpha-2C adrenergic receptor (Homo sapiens) (P18825 whole entry, looked up): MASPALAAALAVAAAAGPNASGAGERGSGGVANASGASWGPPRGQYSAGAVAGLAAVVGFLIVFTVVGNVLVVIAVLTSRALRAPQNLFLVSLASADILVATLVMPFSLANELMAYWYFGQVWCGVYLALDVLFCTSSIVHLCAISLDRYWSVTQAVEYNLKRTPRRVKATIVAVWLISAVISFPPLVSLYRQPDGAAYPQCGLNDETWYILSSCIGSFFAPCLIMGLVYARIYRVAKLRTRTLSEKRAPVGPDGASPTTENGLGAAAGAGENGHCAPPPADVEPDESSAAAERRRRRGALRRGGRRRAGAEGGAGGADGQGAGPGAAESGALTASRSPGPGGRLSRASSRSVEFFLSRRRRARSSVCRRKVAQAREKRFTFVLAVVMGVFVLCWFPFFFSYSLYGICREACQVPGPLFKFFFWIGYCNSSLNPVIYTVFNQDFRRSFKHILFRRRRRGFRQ
The nature of assay [9]: inhibitors of larval lipid processing in zebrafish, primary screen, whole organism, PED6 fluorescence, gall bladder and intestine (AID 686;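 active = a full or partial loss of lipid-probe fluorescence in the fish gall bladder, intestine or both, judged by eye; inactive = no fluorescence loss, or compound toxic to the fish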;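 note: larvae 5 to 7 days old with five fish per well; signal comes from phospholipase A2 cleavage of quenched PED6 carried via bile; overnight exposure to compound and PED6 before scoring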). To be noted: Zebrafish larvae PED6 lipid processing, fluorescence scoring; screened at 20 µM (by protocol).
The nature of assay [10]: loss of swimming-algae plug formation – whole organism, Chlamydomonas reinhardtii, WT vs cilia-less mutant, absorbance, 96-well, primary screen (AID 463189;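 active = inhibition at or above 50% relative to wild type and mutant plate controls; inactive = inhibition below 50%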;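 note: 0% = wild type cc124 cells in DMSO and 100% = ciliumless bld1 mutant cells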). To be noted: Chlamydomonas reinhardtii gravitaxis, OD600 absorbance, 2 days; at 10 µM; stronger effect = higher value.
Assay [11] can be described thus: blockers of RIG-like receptor reporter activation – cell-based, Sendai virus stimulus, luciferase, 10K MLSCN set, TLR/RLR signaling modifier project, primary screen (AID 602276;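 active = inhibition at or above 50% at 10 µM; inactive = inhibition below 50%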;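 note: firefly luciferase from ISG56 promoter only with Renilla not read in this screen; 0% = Sendai virus plus DMSO and 100% = medium plus DMSO without virus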). To be noted: HEK293 RL24 IRF3 luciferase reporter, at 10 µM, stronger effect = higher value. A general note: Reporter assays use an easily measured gene product as a stand-in for the process of interest.

Assay [12] in a line: TLR3 IRF3 reporter activation blockers – cell-based, poly I:C stimulus, luciferase, 10K MLSCN set, primary screen (AID 602277;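 active = inhibition of the reporter signal at or above 50%; inactive = inhibition below 50%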). Conditions: HEK293-TLR3 RL24 IRF3 luciferase reporter, at 10 µM, stronger effect = higher value.
Assay [13] addresses Muscarinic acetylcholine receptor M4 (Homo sapiens) (UniProt P08173). Put plainly: M4-linked GIRK flux change, two-sided – cell-based, HEK293 M4/GIRK, thallium flux, BTC-AM, M4 allosteric agonist project, primary screen (AID 625;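 active = fluorescence slope after compound addition differing from the mean of all tested samples at 99.7% confidence, mostly higher but some lower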;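 note: thallium influx through GIRK channels coupled to M4 in HEK293 cells with BTC-AM dye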). Conditions: at 10 µM, actives lie on both sides.
The mark [14] stands for this setting: measured here: cell density z-score.
[15] abbreviates: measured here: nuclear c-Myc green intensity z-score.
[16] abbreviates: measured here: nuclear pErk red intensity z-score, stronger effect = higher value.

Sequence of Voltage-gated potassium channel subunit beta-2 (Rattus norvegicus) (P62483 whole entry, looked up): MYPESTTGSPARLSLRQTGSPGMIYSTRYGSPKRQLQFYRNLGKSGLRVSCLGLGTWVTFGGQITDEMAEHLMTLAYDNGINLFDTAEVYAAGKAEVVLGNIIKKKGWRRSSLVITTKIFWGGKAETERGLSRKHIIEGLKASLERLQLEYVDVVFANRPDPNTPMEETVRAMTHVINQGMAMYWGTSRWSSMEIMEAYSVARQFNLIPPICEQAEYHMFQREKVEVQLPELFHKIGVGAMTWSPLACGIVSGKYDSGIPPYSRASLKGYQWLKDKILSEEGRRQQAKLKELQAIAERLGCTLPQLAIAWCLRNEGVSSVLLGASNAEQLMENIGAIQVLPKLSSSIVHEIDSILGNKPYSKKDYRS
Sequence of Muscarinic acetylcholine receptor M4 (Homo sapiens) (P08173 whole entry, looked up): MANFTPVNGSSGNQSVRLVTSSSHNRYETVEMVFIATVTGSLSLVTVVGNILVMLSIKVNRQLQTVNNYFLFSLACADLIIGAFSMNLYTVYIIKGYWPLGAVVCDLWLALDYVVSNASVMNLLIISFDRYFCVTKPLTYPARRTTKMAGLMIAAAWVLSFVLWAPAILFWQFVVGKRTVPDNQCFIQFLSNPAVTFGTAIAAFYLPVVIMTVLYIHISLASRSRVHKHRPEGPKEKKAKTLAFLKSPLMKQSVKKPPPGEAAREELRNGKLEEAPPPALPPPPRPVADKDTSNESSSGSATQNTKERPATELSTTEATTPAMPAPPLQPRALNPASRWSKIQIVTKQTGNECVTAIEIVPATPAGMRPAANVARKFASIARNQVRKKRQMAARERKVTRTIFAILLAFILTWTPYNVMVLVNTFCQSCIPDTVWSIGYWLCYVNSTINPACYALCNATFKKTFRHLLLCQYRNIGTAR

Broadly, the inhibition is the change of the read-out against control, counted positive when it falls. As to `CCC(CC)C1C(C#N)=C(N)Oc2n[nH]c(C)c21` (stereo not given), the cell count in [1] came to 565. Also, the inhibition was -2.9% (inactive) in assay [1]; -21.1% (inactive) in assay [3]; 5.57% (inactive) in [5]; -5.48% (inactive) in assay [10]; 41.8% (inactive) in assay [11]; 50% (inactive) in [12]. Besides, in [2], the inhibition of aggregation was -28.3% (inactive). In addition, the results for the nuclei count in assay [2] and in assay [3] were 102% and 112%, respectively. The figures for the z-score in assay [4] (setting [14]), in assay [4] (setting [15]) and in assay [4] (setting [16]) were -1.42, -0.486 and 0.51, respectively. The fluorescence slope in assay [6] is -0.492 (inactive). Also, the NADPH fluorescence slope in assay [7] is -0.000106 (inactive). The slope in [8] is 0.00492 (inactive). In addition, in assay [9], the molecule was classed as inactive.

Turning to `COc1ccc2c(c1)[nH]c1c(=O)n(CC3CCCO3)cnc12` (stereo not given), the cell count in assay [1] was determined as 702. The inhibition is -0.4% (inactive) in assay [1]; -39.2% (inactive) in assay [3]; -2.91% (inactive) in assay [5]; 0.053% (inactive) in assay [10]; -17.6% (inactive) in assay [11]; -27.5% (inactive) in assay [12]. For the same molecule, the inhibition of aggregation in [2] is 5.9% (inactive). For the same molecule, the figures for the nuclei count in [2] and in [3] were 73.4% and 133%, respectively. The z-score in assay [4] (setting [14]) was 1.51; in [4] (setting [15]) it was -0.546; in assay [4] (setting [16]), -1.36. The fluorescence slope in assay [6] is -0.423 (inactive); in assay [13], 0.00561 (inactive). In assay [7], the NADPH fluorescence slope was -4.3e-05 (inactive). Besides, the call in assay [9] was inactive.

For `COC(=O)CN(c1nc(C)c(Cl)c(OC)n1)S(=O)(=O)c1ccc(C)cc1`, the cell count in assay [1] was 706. Also, the inhibition in [1] is -4.1% (inactive); in assay [3], -48.3% (inactive); in assay [5] it was -11% (inactive); in [10], 5.7% (inactive); in [11], 13.8% (inactive); in assay [12], 18.7% (inactive). Besides, the inhibition of aggregation in assay [2] is 2.4% (inactive). The nuclei count in assay [2] amounted to 98.1%; in assay [3], 148%. In addition, the z-score in [4] (setting [14]) was -0.882; in [4] (setting [15]), 0.458; in assay [4] (setting [16]), 1.21. Moreover, the fluorescence slope in assay [6] was -0.373 (inactive). The NADPH fluorescence slope in [7] is -4.1e-05 (inactive). The slope in [8] is 0.00465 (inactive). For the same molecule, the call in assay [9] was inactive.

Turning to `Cc1noc(COc2ccccc2OCC(O)CNC(C)(C)C)n1` (stereo not given), the cell count in assay [1] was 623. The inhibition in assay [1] is -11.7% (inactive); in [3], -52.1% (inactive); in [5], -16.8% (inactive); in assay [10], -3.71% (inactive); in assay [11] it was 16.2% (inactive); in assay [12], 99.7% (active). Also, the inhibition of aggregation in assay [2] is 16.2% (inactive). For the same molecule, the nuclei count was found to be 89.4% in assay [2] and 128% in assay [3]. For the same molecule, the z-score was -0.283 in [4] (setting [14]), 1.24 in assay [4] (setting [15]) and 2.27 in [4] (setting [16]). Besides, the fluorescence slope in [6] was -0.496 (inactive). In addition, the NADPH fluorescence slope in [7] is -2.4e-05 (inactive). Besides, the slope in [8] was 0.0046 (inactive). Besides, the molecule was called inactive in assay [9].

As for `CCNC(=O)N(C)c1nncnc1C(=O)NC`, the cell count in [1] worked out at 435. The inhibition in [1] was -12.6% (inactive); in assay [3] it was -11.1% (inactive); in [5] it was 2.92% (inactive); in [10], 35.2% (inactive); in [11], 18.1% (inactive); in [12] it was 22.2% (inactive). For the same molecule, in assay [2], the inhibition of aggregation was 6.9% (inactive). The nuclei count in assay [2] and in assay [3] was 105% in each case. In addition, the z-score worked out at 0.426 in assay [4] (setting [14]), 0.386 in [4] (setting [15]) and 0.174 in [4] (setting [16]). Also, the fluorescence slope in assay [6] is -0.505 (inactive). Besides, the NADPH fluorescence slope in assay [7] is -4.4e-05 (inactive). In assay [8], the slope is 0.00736 (inactive). Besides, the result in assay [9] was inactive.
